Hit rate of the full screen: of about 310,000 compounds, about 2,200 (0.71%) showed an effect of 50% or more. Effects have a minus sign here. Only a selection was taken, and strong results are over-represented in it overall.

43 molecules from paper PMC4336329 (PLoS ONE, 2015) can be followed below.

Sequence of human ether-à-go-go-related gene (hERG) potassium channel (Q12809 whole entry, looked up): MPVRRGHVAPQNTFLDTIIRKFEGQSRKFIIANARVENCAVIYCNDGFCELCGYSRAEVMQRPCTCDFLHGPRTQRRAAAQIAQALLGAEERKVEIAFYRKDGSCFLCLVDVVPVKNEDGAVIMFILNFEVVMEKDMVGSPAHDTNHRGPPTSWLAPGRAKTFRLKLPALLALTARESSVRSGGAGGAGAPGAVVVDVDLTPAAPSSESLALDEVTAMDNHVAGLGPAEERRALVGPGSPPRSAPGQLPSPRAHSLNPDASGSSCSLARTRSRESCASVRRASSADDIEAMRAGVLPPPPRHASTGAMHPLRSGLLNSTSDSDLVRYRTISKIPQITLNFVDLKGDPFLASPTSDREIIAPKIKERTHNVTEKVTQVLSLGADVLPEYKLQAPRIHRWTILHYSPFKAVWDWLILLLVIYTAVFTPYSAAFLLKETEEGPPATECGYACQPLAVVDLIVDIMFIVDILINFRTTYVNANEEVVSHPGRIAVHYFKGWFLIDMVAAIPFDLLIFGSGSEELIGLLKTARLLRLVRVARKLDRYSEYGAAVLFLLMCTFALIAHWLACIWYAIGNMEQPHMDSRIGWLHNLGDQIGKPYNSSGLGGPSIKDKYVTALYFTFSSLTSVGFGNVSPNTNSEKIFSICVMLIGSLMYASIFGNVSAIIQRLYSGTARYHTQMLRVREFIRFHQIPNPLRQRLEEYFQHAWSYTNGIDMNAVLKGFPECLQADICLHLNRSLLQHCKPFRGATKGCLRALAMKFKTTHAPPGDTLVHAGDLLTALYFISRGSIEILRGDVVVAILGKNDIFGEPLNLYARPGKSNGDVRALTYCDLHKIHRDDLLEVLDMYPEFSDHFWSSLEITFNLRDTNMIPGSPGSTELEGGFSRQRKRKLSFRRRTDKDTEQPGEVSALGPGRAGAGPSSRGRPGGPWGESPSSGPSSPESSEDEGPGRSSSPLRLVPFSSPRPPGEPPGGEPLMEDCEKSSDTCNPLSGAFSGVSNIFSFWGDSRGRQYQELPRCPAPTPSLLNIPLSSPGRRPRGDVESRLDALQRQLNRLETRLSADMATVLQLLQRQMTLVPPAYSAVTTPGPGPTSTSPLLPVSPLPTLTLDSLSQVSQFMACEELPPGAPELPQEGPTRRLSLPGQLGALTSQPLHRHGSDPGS

This test deals with human ether-à-go-go-related gene (hERG) potassium channel (human, UniProt Q12809). Kind of test: primary screen, population patch clamp on CHO cells stably expressing hERG; higher = less effect of the substance. Here is the method:
Briefly, Chinese hamster ovary (CHO) cells stably expressing the hERG channel were dislodged from tissue culture flasks and dispensed into PPC plates. […] During the recording, background leak currents were estimated by a 100 ms step to -80 mV from an initial holding potential of -70 mV and subtracted from the subsequent current measurement. The campaign was conducted in two phases using slight differences in recording protocol. In the first phase, the initial voltage pulse used a 100 ms step to -30 mV from a holding potential of -70 mV, a 2 s conditioning step to +25 mV, and a 2 s test step to -30 mV. During the second phase of the screen, the potential during the conditioning step was raised to +45 mV. In both phases of the campaign, a secondary voltage pulse was applied using the same parameters as the second phase initial pulse. The initial and secondary pulses were applied in the absence of compound, and upon application of 1 μM and 10 μM test concentrations. Small molecule effects on hERG current density were quantified by […].
With `Cc1ccc(C(=O)N(C)Cc2ccc(N3CCOCC3)cc2)cc1S(=O)(=O)NCc1ccccc1`, the “hERG current change (%, negative = inhibition) at 1uM” value was found to be 1.2%.
To `COc1ccc(OC)c(S(=O)(=O)N2CCC(C(=O)NCc3ccccc3OC)CC2)c1` belongs 3.09%; to `CCOC(=O)N1CCC(N2CCN(c3cc(C)ccc3C)CC2)CC1`, -32.2%; to `CCN1CCN(CCCN(Cc2ccco2)C(=S)Nc2ccc(Cl)cc2)CC1`, -18.6%.
In the case of `O=C(COc1ccc(F)cc1)Nc1c(C(=O)N2CCC(N3CCCCC3)CC2)oc2ccccc12`, the “hERG current change (%, negative = inhibition) at 1uM” value is recorded as -33.8%.
The result for `CCc1nn(CC(=O)NCCCN2CCOCC2)c(=O)c2cc3sccc3n12` reads 15.6%.
To `O=C(c1cccs1)N1CCCC(N2CCN(c3cccc(C(F)(F)F)c3)CC2)C1` (stereo not shown) belongs -8.83%; to `COc1cc(C(=O)N2CCC(n3cnc4cc(F)ccc43)CC2)cc(OC)c1OC`, -9.25%.
`CS(=O)(=O)Nc1ccc(Cc2noc(-c3ccc4[nH]cc(CCN)c4c3)n2)cc1.O`: the “hERG current change (%, negative = inhibition) at 1uM” value is on record as 18.4%.
To `COCCN1CC(=O)N2C(c3cccc(C)c3)c3[nH]c4ccccc4c3C[C@H]2C1=O` (stereo partly shown) belongs 1.07%; to `CN1CCN(CCNC(=O)Nc2ccc([N+](=O)[O-])cc2)CC1`, 10.7%; to `Cc1cc(OCC(=O)NCCCn2ccnc2)c2c(C)cc(=O)oc2c1`, 14.7%.
To `COc1ccc(C)cc1NC(=O)C1CCCN(S(=O)(=O)c2ccc(-n3cnnn3)cc2)C1` (stereo not shown) belongs -71.4%; to `COc1ccc(C(=O)N2CCN(c3ccc([N+](=O)[O-])c(-n4nc(C)cc4C)c3)CC2)cc1`, -80.6%; to `CCC(C)N1C(=O)CCC1C(=O)N1CCN(c2ccccc2F)CC1` (stereo not shown), 17%.
With `O=C(CN1C(=O)/C(=C2\SC(=S)N(CCS(=O)(=O)O)C2=O)c2ccccc21)Nc1cccc(Br)c1`, the “hERG current change (%, negative = inhibition) at 1uM” value was -52.8%.
To `NS(=O)(=O)c1ccc(NCCCn2ccnc2)c([N+](=O)[O-])c1` belongs 12%; to `c1ccc(-c2nnc3sc(-c4cc5ccccc5o4)nn23)cc1`, 14.4%; to `CCc1nnc(NC(=O)C2CCC2)s1`, 3.46%.
To `O=C(CSc1ccc(F)cc1)Nc1ccc(Br)cc1` belongs 13.9%.
For `C/C(N)=C(/C#N)C(=O)COC(=O)CCSc1ccccc1Cl`, the “hERG current change (%, negative = inhibition) at 1uM” value is given as 12.1%.
To `CC[C@]12CCCN3CCc4c(n(c5ccccc45)[C@@](O)(C(=O)OC)C1)[C@@H]32` belongs -85.4%; to `O=c1c(C=NCCCO)c(-c2ccccc2)[nH]n1-c1nc2ccccc2s1`, -2.36%; to `N=c1c(S(=O)(=O)c2ccc(Cl)cc2)cc2c(=O)n3ccccc3nc2n1C1CCCC1`, 13.9%.
The result for `Cc1cc(C)cc(N2CC(O)Cn3c2nc2c3c(=O)[nH]c(=O)n2C)c1` (stereo not shown) reads 9.84%; that for `COc1ccccc1N1CCN(Cc2ccc(Br)cc2)CC1.O=C(O)C(=O)O`, -6.63%.
The result for `OCC1(CCOc2ccccc2)CCN(Cc2ccccc2C(F)(F)F)CC1` reads 3.9%.
In the case of `O=C(/C=C/c1ccco1)Nc1cccc(S(=O)(=O)N2CCOCC2)c1`, the “hERG current change (%, negative = inhibition) at 1uM” value amounted to -5.85%.
To `COc1ccc(-n2c(SCC(=O)NCc3cccs3)nc3[nH]ncc3c2=O)cc1` belongs -7.44%; to `Cc1ccc(NC(=O)/C(C#N)=C/c2ccc(C)s2)c(C)c1`, 14.2%; to `Cc1ccc(CN2CCN(CCCc3ccccc3)CC2CCO)cc1` (stereo not shown), -68.7%.
The result for `CC1CCN(C(=O)c2cccc(S(=O)(=O)N3CCCCC3)c2)CC1` reads 2.17%; that for `O=C(NNC(=O)c1cccs1)c1ccc(Cl)cc1`, 9.36%.
To `NNC(=O)c1ccc(-c2ccccc2F)cc1` belongs 14.8%; to `CC(NC(=O)C(C)N1C(=O)c2cccc([N+](=O)[O-])c2C1=O)c1ccccc1` (stereo not shown), 14.9%.
Turning to `C(=C\c1ccccc1)/CSc1nnc(-c2cccnc2)n1Cc1ccco1`, the “hERG current change (%, negative = inhibition) at 1uM” value is -51.9%.
The result for `OCCC1CN(Cc2cccn2-c2ccccn2)CCN1Cc1ccccc1` (stereo not shown) reads -61.4%; that for `OCC1(Cc2ccc(F)cc2F)CCCN(Cc2ccc(Cl)cc2)C1` (stereo not shown), -15%; that for `Cc1cccc(NC(=O)CN2C(=O)/C(=C3\SC(=S)N(CC4CCCO4)C3=O)c3ccccc32)c1` (stereo not shown), 17.1%.
For the molecule `Cc1cc2c(cc1C)C(c1ccsc1)CC(=O)N2` (stereo not shown), the “hERG current change (%, negative = inhibition) at 1uM” value is 9.06%.
To `COc1cccc(OC)c1OCCCCN1CCC(Cc2ccccc2)CC1.O=C(O)C(=O)O` belongs -78.6%; to `OCC1(CCc2ccccc2)CCN(Cc2cc(F)ccc2-n2cccn2)CC1`, -85.3%; to `O=C(c1ccccc1)N1CCN(C(=O)c2ccc([N+](=O)[O-])cc2)CC1`, -4.32%.
